Results taken from PubChem BioAssay (NCATS).
Inconclusive results are not listed. Activity calls are given as the source filed them. Calls come from the whole dose curve; as a rule, active = well fitted curve in the direction sought with a large enough effect; inconclusive = small, poorly fitted or top-dose-only effect, or another doubt; inactive = no such curve, though single readings can be large; an effect the other way counts as inactive or inconclusive.

What was measured:
[1] = system: Zika virus NS2B-NS3 protease (linked construct); assay: Primary screen NINDS Rhodamine qHTS for Zika virus inhibitors (AID 1347160); note: nearly all actives have a fitted effect of over 55% in size; for activity change, negative = inhibition: % is set by controls: 0 for no effect and ±100 for the full control effect
How it was run: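 Kinetic fluorescence (Ex 480 nm, Em 540 nm) over 15 min with 1.5 microM Rhodamine110 peptide and 25 nM linked protease.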

[2] = Primary qHTS for inhibitors of nuclear receptor binding SET domain protein 2 (NSD2) in an isogenic RCH-ACV NSD2 p.E1099K mutant (9B) (AID 1645876); note: nearly all actives have a fitted effect of over 70% in size; note: potency is the fitted concentration of half-maximal effect
[3] = Primary qHTS for inhibitors of nuclear receptor binding SET domain protein 2 (NSD2) in an RCH-ACV wild type WT cells (2C) (AID 1645877); note: nearly all actives have a fitted effect of over 70% in size; note: potency is the fitted concentration of half-maximal effect
[4] = molecular target: Phospholipid hydroperoxide glutathione peroxidase GPX4 (Homo sapiens) (UniProt P36969); assay: Primary qHTS Assay for Inhibitors of Recombinant Selenoprotein Glutathione Peroxidase 4 (GPX4) (AID 1845192); conditions: outcome: dose series up to 50 µM unless noted; note: % is set by controls: 0 for no effect and ±100 for the full control effect; nearly all actives have a fitted effect of over 65% in size
Phospholipid hydroperoxide glutathione peroxidase GPX4 (Homo sapiens), sequence (P36969 whole entry, looked up): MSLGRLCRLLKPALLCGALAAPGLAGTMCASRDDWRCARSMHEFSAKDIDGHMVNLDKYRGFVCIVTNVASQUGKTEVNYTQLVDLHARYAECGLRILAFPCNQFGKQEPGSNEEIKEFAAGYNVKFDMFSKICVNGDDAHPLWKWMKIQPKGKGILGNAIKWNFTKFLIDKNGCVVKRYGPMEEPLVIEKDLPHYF
How it was run: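 GR-coupled assay: recombinant GPX4 preincubated 30 min with compound at room temperature; final 200 nM GPX4, 1 mM GSH, 0.5 mM cumene hydroperoxide, 0.5 mM NADPH, 100 nM GR, 0.01% BSA, pH 7.5 Tris. NADPH fluorescence (340/450 nm) read at 0 and 15 min.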

[5] = molecular target: Luciferin 4-monooxygenase (Photinus pyralis) (UniProt P08659); assay: Primary firefly luciferase (FLuc) qHTS assay for identification of artifact compounds. (AID 1845220); note: nearly all actives have a fitted effect of over 60% in size; note: potency is the fitted concentration of half-maximal effect;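 for activity change, negative = inhibition: plate controls were DMSO vehicle for no effect and no enzyme for full effect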
How it was run: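 Enzymatic FLuc inhibition assay: compounds pre-exposed to luciferin/ATP (10 uM each) for 15 min, then purified P. pyralis enzyme at 10 nM added. Read-out: luminescence at 5 min.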

[6] = system: Nanoluciferase (engineered Oplophorus gracilirostris luciferase); assay: Primary Nanoluciferase (NLuc) qHTS assay for identification of artifact compounds. (AID 1845222); note: potency is the fitted concentration of half-maximal effect;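 for activity, negative = inhibition: NLuc secreted into diluted conditioned medium of S16 cells; 0% = DMSO and -100% = no enzyme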
How it was run: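 S16 cell supernatant NLuc, 1:55; cpds qHTS; 15 min RT dark; Nano-Glo substrate 1:100, 5 min; luminescence; Hill fit of % inhibition.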

[7] = Primary redox qHTS assay for identification of artifact compounds. (AID 1845223);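 note: 0% = DMSO and 100% = reference compound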
How it was run: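 Amplex Red (25 uM) and HRP (250 mU/mL) in HBSS, with compounds for 15 min, then 250 uM DTT for 30 min, room temperature, dark. Fluorescence 525/598 nm read; normalized to DMSO and 10 uM DA3003; Hill fit.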

C33A = assay: Primary qHTS to identify gynecologic anti-cancer compounds using libraries of approved drugs and bioactive compounds (AID 1345084); conditions: Gynecologic cancer cell panel viability, ATPlite luminescence, 48 h; series mostly up to 57.5 µM; note: nearly all actives have a fitted effect of over 55% in size; note: potency is the fitted concentration of half-maximal effect; for activity change, negative = cytotoxicity: % is set by controls: 0 for no effect and ±100 for the full control effect
How it was run: (§1)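 ATP-based viability (ATPlite), 1,000 cells/well, 16 h pre-incubation, 48 h compound at 37 C, 5% CO2, 15 min RT before read.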

CASKI = assay: as above; conditions: Gynecologic cancer cell panel viability, ATPlite luminescence, 48 h; series mostly up to 57.5 µM
How it was run: as §1

Es-2 = assay: as above; conditions: Gynecologic cancer cell panel viability, ATPlite luminescence, 48 h; series mostly up to 57.5 µM
How it was run: as §1

HeLa = assay: as above; conditions: Gynecologic cancer cell panel viability, ATPlite luminescence, 48 h; series mostly up to 57.5 µM
How it was run: as §1

Hek293T = assay: as above; conditions: Gynecologic cancer cell panel viability, ATPlite luminescence, 48 h, control line for the selectivity index; series mostly up to 57.5 µM
How it was run: as §1

JEG-3 = assay: as above; conditions: Gynecologic cancer cell panel viability, ATPlite luminescence, 48 h; series mostly up to 57.5 µM
How it was run: as §1

OV90 = assay: as above; conditions: Gynecologic cancer cell panel viability, ATPlite luminescence, 48 h; series mostly up to 57.5 µM
How it was run: as §1

Tov-21-G = assay: as above; conditions: Gynecologic cancer cell panel viability, ATPlite luminescence, 48 h; series mostly up to 57.5 µM
How it was run: as §1

Tov112D = assay: as above; conditions: Gynecologic cancer cell panel viability, ATPlite luminescence, 48 h; series mostly up to 57.5 µM
How it was run: as §1

[8] = molecular target: Calcium and integrin-binding protein 1 (Homo sapiens) (UniProt Q99828); assay: Primary qHTS for Identification of Calcium Integrin Binding Protein 1 (CIB1) Competitor (AID 1508620);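 note: GST tagged CIB1 binding a fluorescein labelled alphaIIb integrin peptide tracer; top concentration of the series differs between compounds; % is set by controls: 0 for no effect and ±100 for the full control effect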
Calcium and integrin-binding protein 1 (Homo sapiens), sequence (Q99828 whole entry, looked up): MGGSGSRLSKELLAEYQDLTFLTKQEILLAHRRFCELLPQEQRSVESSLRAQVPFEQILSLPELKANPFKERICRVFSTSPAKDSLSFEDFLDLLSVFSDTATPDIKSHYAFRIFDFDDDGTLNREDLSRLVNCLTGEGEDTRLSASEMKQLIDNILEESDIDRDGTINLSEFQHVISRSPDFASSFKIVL
How it was run: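 Fluorescence polarization competition: GST-tagged CIB1 (1 uM final) preincubated with compound 15 min at room temperature, then FITC-labelled alphaIIb peptide (100 nM final) added. After 15 min at room temperature, polarization read at Ex 480/Em 540.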

[9] = molecular target: Glutathione peroxidase 1 (Homo sapiens) (UniProt P07203); assay: Primary qHTS Assay for Inhibitors of Recombinant Selenoprotein Glutathione Peroxidase 1 (GPX1) (AID 1845191); note: nearly all actives have a fitted effect of over 65% in size; for activity, negative = inhibition: % is set by controls: 0 for no effect and ±100 for the full control effect
Glutathione peroxidase 1 (Homo sapiens), sequence (P07203 whole entry, looked up): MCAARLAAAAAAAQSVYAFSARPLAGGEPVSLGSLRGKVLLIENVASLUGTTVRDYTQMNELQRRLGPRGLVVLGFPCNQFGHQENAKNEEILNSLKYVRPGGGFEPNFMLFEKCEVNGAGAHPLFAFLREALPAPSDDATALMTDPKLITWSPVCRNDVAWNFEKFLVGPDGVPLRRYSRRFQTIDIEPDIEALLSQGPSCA
How it was run: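 GR-coupled assay: compounds preincubated 30 min at room temperature with GPX1, then reaction started with CHP; final 10 nM GPX1, 1 mM GSH, 0.5 mM CHP, 0.5 mM NADPH, 100 nM GR, 0.01% BSA, pH 7.5 Tris buffer. NADPH fluorescence (340/450 nm) read at 0 and 15 min.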

[10] = Primary fluorescence-based thiol-reactive (MSTI) qHTS assay for identification of artifact compounds. (AID 1845221);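 note: thiol-reactive compounds lower the probe fluorescence signal; nearly all actives have a fitted effect of over 65% in size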
How it was run: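 A multi-concentration qHTS design tested compounds against 4 uM MSTI, pH 7.4 phosphate-buffered saline. Plates were protected from light for 1 h at room temperature before imaging fluorescence.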

CN[C@@H]1[C@@H](O)[C@@H](O[C@@H]2[C@@H](O)[C@H](O[C@H]3O[C@@H]([C@@H](C)NC)CC[C@H]3N)[C@@H](N)C[C@H]2N)OC[C@]1(C)O
inactive: Potency [1] | Potency [2] | Potency [3] | Potency [4] | Potency [5] | Potency [6] | Potency [7] | Potency (C33A) | Potency (CASKI) | Potency (Es-2) | Potency (HeLa) | Potency (Hek293T) | Potency (JEG-3) | Potency (OV90) | Potency (Tov-21-G) | Potency (Tov112D)

CS(=O)(=O)c1ccc(-c2cn3ccccc3n2)cc1
active: Potency (C33A) 10 µM | Potency (CASKI) 6.31 µM | Potency (HeLa) 12.6 µM | Potency (Hek293T) 17.8 µM | Potency (JEG-3) 7.08 µM | Potency (OV90) 7.94 µM | Potency (Tov-21-G) 8.91 µM | Potency (Tov112D) 7.94 µM

CC(CCC1(O)OC2CC3C4CC=C5CC(O[C@@H]6O[C@H](CO)[C@@H](O[C@@H]7O[C@H](CO)[C@@H](O)[C@H](O)[C@H]7O)[C@H](O)[C@H]6O[C@@H]6O[C@@H](C)[C@H](O)[C@@H](O)[C@H]6O)CCC5(C)C4CCC3(C)C2C1C)CO[C@@H]1O[C@H](CO)[C@@H](O)[C@H](O)[C@H]1O (some centres not stated)
inactive: Potency [1] | outcome [8] | Potency [9] | Potency [4] | activity change, negative = inhibition [5] 1.02% [at 11.6 µM] | activity change, negative = thiol reactive [10] 204% [at 11.5 µM] | activity, negative = inhibition [6] 4.58% [at 11.6 µM] | redox activity (% of DA3003) [7] 5.01% [at 11.5 µM] | activity change, negative = cytotoxicity (C33A) 1.45% [at 11.6 µM] | activity change, negative = cytotoxicity (CASKI) 1.26% [at 11.6 µM] | activity change, negative = cytotoxicity (Es-2) 5.5% [at 11.6 µM] | activity change, negative = cytotoxicity (HeLa) -13.3% [at 11.6 µM] | activity change, negative = cytotoxicity (Hek293T) 1.54% [at 11.6 µM] | activity change, negative = cytotoxicity (JEG-3) -6.68% [at 11.6 µM] | activity change, negative = cytotoxicity (OV90) -1.03% [at 11.6 µM] | activity change, negative = cytotoxicity (Tov-21-G) -1.21% [at 11.6 µM] | activity change, negative = cytotoxicity (Tov112D) 7.99% [at 11.6 µM]

CC1(CO)CCCC2(C)C1C(OC(=O)c1ccccc1)C=C1C(=O)OCC12O (configuration not stated)
active: Potency [2] 2.84 µM | Potency [3] 1.79 µM | Potency (Tov-21-G) 11.2 µM
inactive: Potency [1] | Potency [9] | Potency [4] | Potency [5] | Potency [6] | Potency [7] | Potency (CASKI) | Potency (HeLa) | Potency (JEG-3) | Potency (Tov112D)

c1ccc(-c2cnc(Nc3ccc(OCCN4CCCC4)cc3)s2)cc1
active: Potency [2] 9.16 µM | Potency [3] 9.16 µM | Potency [5] 23.9 µM
inactive: Potency [1] | outcome [8] | Potency [9] | Potency [4] | Potency [6] | Potency [7] | Potency (C33A) | Potency (CASKI) | Potency (Es-2) | Potency (HeLa) | Potency (Hek293T) | Potency (JEG-3) | Potency (Tov112D)

Cc1nc(C)c2c(n1)N(Cc1ccc(-c3ccccc3-c3nn[nH]n3)cc1)C(=O)CC2
inactive: Potency [1] | outcome [8] | Potency [2] | Potency [3] | Potency [9] | Potency [4] | Potency [5] | Potency [10] | Potency [7] | Potency (C33A) | Potency (CASKI) | Potency (Es-2) | Potency (HeLa) | Potency (Hek293T) | Potency (JEG-3) | Potency (OV90) | Potency (Tov-21-G) | Potency (Tov112D)
active: Potency [6] 21.3 µM

Cc1nnsc1C(=O)Nc1ccc(-n2nc(C(F)(F)F)cc2C(F)(F)F)cc1
active: Potency [2] 20.5 µM
inactive: outcome [8] | Potency [9] | Potency [4] | Potency [5] | Potency [10] | Potency [6] | Potency [7] | Potency (C33A) | Potency (CASKI) | Potency (Es-2) | Potency (HeLa) | Potency (Hek293T) | Potency (JEG-3) | Potency (OV90) | Potency (Tov-21-G) | Potency (Tov112D)

C[C@@H](O[C@H]1OCCN(Cc2n[nH]nc2CN(C)C)[C@H]1c1ccc(F)cc1)c1cc(C(F)(F)F)cc(C(F)(F)F)c1
inactive: Potency [1] | outcome [8] | Potency [9] | Potency [4] | Potency [5] | Potency [10] | Potency [6] | Potency [7] | Potency (C33A) | Potency (CASKI) | Potency (Es-2) | Potency (HeLa) | Potency (Hek293T) | Potency (JEG-3) | Potency (OV90) | Potency (Tov-21-G) | Potency (Tov112D)
active: Potency [2] 16.3 µM | Potency [3] 14.5 µM

Cc1cc(C)c(-c2csc(NC(=O)c3ccccc3)n2)c(C)c1
active: Potency [2] 4.09 µM | Potency [3] 4.09 µM
inactive: Potency [1] | outcome [8] | Potency [9] | Potency [4] | Potency [5] | Potency [10] | Potency [6] | Potency [7] | Potency (Es-2) | Potency (HeLa) | Potency (JEG-3) | Potency (OV90) | Potency (Tov-21-G)

CCS(=O)(=O)N(Cc1cccnc1)c1cccc(-c2ccc(C#N)cc2)c1
inactive: Potency [1] | outcome [8] | Potency [9] | Potency [4] | Potency [5] | Potency [10] | Potency [6] | Potency [7] | Potency (C33A) | Potency (CASKI) | Potency (Es-2) | Potency (HeLa) | Potency (Hek293T) | Potency (JEG-3) | Potency (Tov112D)
active: Potency [2] 16.3 µM | Potency [3] 20.5 µM
